GPR7 antag: GPR7 receptor antagonists, primary screen, cell-based, fluorescence, single concentration. Neuropeptides B/W receptor type 1 (Homo sapiens), P48145. GPR7-expressing cells, fluorescence antagonist assay. inhibition, % at 4.4 µM. 1.1% of 290,000 active; in the data active = inhibition above about 16%, passing the limit was not always enough;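 also: cells stimulated with the agonist NPW; 0% = agonist with vehicle and 100% = vehicle without agonist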
Target sequence (P48145 whole entry, looked up): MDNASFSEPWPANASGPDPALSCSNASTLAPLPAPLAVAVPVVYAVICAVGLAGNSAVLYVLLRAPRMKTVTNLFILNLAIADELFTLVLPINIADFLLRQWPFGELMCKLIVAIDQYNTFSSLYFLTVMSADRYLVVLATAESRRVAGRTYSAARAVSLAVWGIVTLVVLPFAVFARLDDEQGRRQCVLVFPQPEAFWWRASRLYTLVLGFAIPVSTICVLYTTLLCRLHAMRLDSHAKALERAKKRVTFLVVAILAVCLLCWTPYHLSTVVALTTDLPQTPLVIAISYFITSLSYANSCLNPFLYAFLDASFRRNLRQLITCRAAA
VLA-4 inh: inhibition in human VLA-4 binding assay, primary screen, VLA-4 allosteric modulator project, MLPCN library, flow cytometry, VLA-4 expressing cells; Integrin alpha-4 (Homo sapiens), P13612; ligand binding flow cytometry; inhibition, % (about 7 µM as worked out from the volumes in the protocol); 0.2% of 330,000 active; in the data active = inhibition above about 50%
JMJD2C inh: inhibitors of GASC-1 histone demethylase, primary screen, biochemical, fluorescence, DELFIA europium. Lysine-specific demethylase 4C (Homo sapiens), Q9H3R0. GST-JMJD2C(1-420) H3K9me3 demethylation. inhibition, % at 2.35 µM. 0.069% of 330,000 active. AID 2099, 2009;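 active = more than half of a compound's replicate wells show inhibition beyond 50%, single wells judged on their own value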;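 also: signal counts dimethyl H3K9 product captured on neutravidin plate; 0% = median of DMSO wells and 100% = 0.3 times that DMSO median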
p-CIP stab down: p/CIP-EGFP fusion destabilizers, primary screen, fluorescence, F442A cells | Q05BA5 | 16 h | decrease of EGFP signal, % at 10 µM | 0.01% of 290,000 active | AID 1984, 2009;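 active = EGFP signal decrease of at least 30% at 10 µM or well 3 SD below plate mean, unless failing retest; inactive = the rest, including hits failing retest or dose response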
GPR7 antag cf: GPR7 receptor antagonists, confirmation, cell-based, fluorescence, single concentration | 52% of 2,400 active | shares compounds with GPR7 antag | GPR7-expressing cells, calcium fluorescence antagonist mode | inhibition, % at 4.4 µM; in the data active = inhibition above about 24%;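 also: stimulated with the GPR7 agonist NPW; 0% = agonist plus vehicle and 100% = vehicle alone without agonist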
MCHR1 antag: MCHR1 antagonists in cells, counter-screen for GPR7 antagonist project, cell-based, fluorescence, human; AID 2148, 2009; inhibition, % at 4.4 µM; 62% of 2,400 active; shares compounds with GPR7 antag; MCHR1-expressing cells, fluorescence antagonist assay; in the data active = inhibition above about 22%;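 also: 0% = vehicle with agonist and 100% = vehicle without agonist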
Starred values were filed as active, the others as inactive. Most compounds without a hit are left out; they make up all but 1.2% or so of the library.

How did Cc1ccc(Cl)cc1N1CCN(CC(=O)Nc2ccc(CN3CCCCC3)cc2)CC1 do in these assays?
GPR7 antag: 24*; VLA-4 inh: 12; JMJD2C inh: -16; p-CIP stab down: -14; GPR7 antag cf: 28*; MCHR1 antag: 56*

Results for CCOc1c(Br)cc(/C=C(\C#N)C(=O)NC2CC2)cc1OC ?
GPR7 antag: 24*; VLA-4 inh: 0; JMJD2C inh: -3; p-CIP stab down: -14; GPR7 antag cf: 47*; MCHR1 antag: 41*

How did O=C(c1ccc2c(c1)OCO2)N(Cc1ccco1)C1(C(=O)NC2CCCCC2)CCCCC1 do in these assays?
GPR7 antag: 41*; VLA-4 inh: -3; JMJD2C inh: -2; p-CIP stab down: 5; GPR7 antag cf: 40*; MCHR1 antag: 42*

How did CC(NC(=O)CN(C)CC(=O)Nc1ccc(Cl)c(C(F)(F)F)c1)c1ccccc1 (stereo not drawn) do in these assays?
VLA-4 inh: 3; JMJD2C inh: -9

What do the screens show for `O=c1[nH]c(=S)[nH]c2c1CN(Cc1ccc(F)cc1)CC2`?
GPR7 antag: 30*; VLA-4 inh: 2; JMJD2C inh: -24; p-CIP stab down: -19; GPR7 antag cf: -5; MCHR1 antag: -5

Results for CC(=O)Nc1ccc(S(=O)(=O)NCc2nc(-c3cccc(C)c3)no2)cc1 ?
GPR7 antag: 24*; VLA-4 inh: -17; JMJD2C inh: -20; p-CIP stab down: 4; GPR7 antag cf: 0; MCHR1 antag: 0

Results for Cc1nc(C(=O)Nc2ccc(Cl)cc2)nn1-c1ccc([N+](=O)[O-])cc1 ?
GPR7 antag: 31*; VLA-4 inh: 10; JMJD2C inh: -10; p-CIP stab down: 2; GPR7 antag cf: 4; MCHR1 antag: 7

What do the screens show for `COc1ccc(CCNC(=O)COC(=O)Cc2c[nH]c3ccccc23)cc1OC`?
VLA-4 inh: 2

Results for CCCCCc1ccc(OCCCC[n+]2ccccc2)c(CCCCC)c1 ?
GPR7 antag: -20; VLA-4 inh: -4; JMJD2C inh: inconclusive; p-CIP stab down: -3

How did CCOc1cc(CNC2CCCC2)cc(Cl)c1OCc1ccccc1 do in these assays?
GPR7 antag: 26*; VLA-4 inh: -1; JMJD2C inh: -13; p-CIP stab down: -4; GPR7 antag cf: 40*; MCHR1 antag: 30*

Results for Cc1nn(CC(=O)Nc2ccccc2C(F)(F)F)c(=O)c2cccn12 ?
GPR7 antag: 31*; VLA-4 inh: 4; JMJD2C inh: 12; p-CIP stab down: 9; GPR7 antag cf: 9; MCHR1 antag: 1

How did Cc1oc2c(C)c(O)ccc2c(=O)c1-c1cnn(-c2ccccc2)c1 do in these assays?
GPR7 antag: 28*; VLA-4 inh: 0; JMJD2C inh: 2; p-CIP stab down: 2; GPR7 antag cf: 19; MCHR1 antag: 3

Results for NC(N)=NS(=O)(=O)c1ccc(NC(=S)NC(=O)Cc2ccc(Cl)cc2)cc1 ?
VLA-4 inh: 0; JMJD2C inh: 0; p-CIP stab down: 8; MCHR1 antag: 5

What do the screens show for `COc1cc(CCC(=O)OCC(=O)N2CCc3ccccc32)cc(OC)c1OC`?
GPR7 antag: 0; VLA-4 inh: 14; JMJD2C inh: -8; p-CIP stab down: -1

What do the screens show for `Cc1ccc(C2(c3ccccc3)NC(=O)N(CC(=O)NCc3ccccc3)C2=O)cc1C` (stereo not drawn)?
VLA-4 inh: -10

What do the screens show for `COc1ccc(N(C)S(=O)(=O)c2cccc(C(=O)N(C)Cc3ccc(C)o3)c2)cc1`?
GPR7 antag: 25*; VLA-4 inh: -1; JMJD2C inh: -5; p-CIP stab down: -7; GPR7 antag cf: 31*; MCHR1 antag: 26*

What do the screens show for `Cc1cccc(OCC(O)Cn2c(=N)n(CCN3CCCCC3)c3ccccc32)c1` (stereo not drawn)?
GPR7 antag: 38*; VLA-4 inh: 15; JMJD2C inh: 6; p-CIP stab down: 9; GPR7 antag cf: 45*; MCHR1 antag: 40*

What do the screens show for `COC(=O)COc1ccc(-c2ccc(F)cc2)cc1C=O`?
GPR7 antag: 33*; VLA-4 inh: 0; JMJD2C inh: 14; p-CIP stab down: -10; GPR7 antag cf: 31*; MCHR1 antag: 35*

What do the screens show for `O=C(c1nnsc1S(=O)(=O)c1ccc(Cl)cc1)N1CCOCC1`?
GPR7 antag: 12; JMJD2C inh: 6; p-CIP stab down: -5

Results for CCc1ccc(CNC(=O)Cn2nc(-c3ccccc3)ccc2=O)cc1 ?
GPR7 antag: 31*; VLA-4 inh: 3; JMJD2C inh: 4; p-CIP stab down: 3; GPR7 antag cf: 13; MCHR1 antag: 0

What do the screens show for `COc1cccc(N2CC(O)Cn3c2nc2c3c(=O)n(CCCc3ccccc3)c(=O)n2C)c1` (stereo not drawn)?
GPR7 antag: -16; VLA-4 inh: 2; JMJD2C inh: 5; p-CIP stab down: -28

Results for CCOc1cccc(OCCNC2CCCC2)c1 ?
GPR7 antag: 61*; VLA-4 inh: 45; JMJD2C inh: -2; p-CIP stab down: 5; GPR7 antag cf: 1; MCHR1 antag: -2

How did OCC1(Cc2ccc(Cl)cc2)CCN(Cc2ccccc2F)CC1 do in these assays?
GPR7 antag: -6; VLA-4 inh: 7; JMJD2C inh: -5; p-CIP stab down: 2

What do the screens show for `CC1CCc2nc3sc4c(c3c(N)c2C1)CCCC4` (stereo not drawn)?
GPR7 antag: 3; VLA-4 inh: 4; JMJD2C inh: -3; p-CIP stab down: -10

How did O=C(NCCCN1CCN(Cc2ccccc2)CC1)C1CCN(S(=O)(=O)N2CCC3(CC2)OCCO3)CC1 do in these assays?
GPR7 antag: -3; VLA-4 inh: 6; JMJD2C inh: 26; p-CIP stab down: -4

What do the screens show for `Cc1[nH]c(C)c(S(=O)(=O)Nc2cccc(Cl)c2C)c1C(=O)N1CCCC1`?
GPR7 antag: -12; VLA-4 inh: 36; JMJD2C inh: 9; p-CIP stab down: 0

Results for Cc1ccc2cc(/C=N/NC(=O)CN3CCCCC3)c(Cl)nc2c1 ?
GPR7 antag: -5; VLA-4 inh: -7; JMJD2C inh: 5; p-CIP stab down: -16

Results for CC(NC(=O)c1ccc(C#N)cc1)C1CC2CCC1C2 (stereo not drawn) ?
GPR7 antag: 23*; VLA-4 inh: 5; JMJD2C inh: -4; p-CIP stab down: 11; GPR7 antag cf: -4; MCHR1 antag: 13
